# Laboratory results taken from PubChem BioAssay.
# The source made the active and inactive calls. Unless noted, how the calls were made is not given here.
# Tests used:
# [1] = test system: Wnt5a (protein binding on small-molecule microarray); assay: small molecules binding Wnt5a protein – biophysical, small-molecule microarray, 635/667 nm fluorescence, primary screen (AID 1142); settings: 635 nm fluorescence, higher = more signal;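 further: fluorescence read at 667 nm with signal to noise per printed feature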
# [2] = ATP-based viability of Huh7 replicon cells – cell-based, CellTiter-Glo luminescence, basal, 48 h, cytotoxicity control for HCV replication inhibitor project, primary screen (AID 1143); settings: higher = more signal, called active from +8 up or from −8 down;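 further: Huh7 hepatoma cells carrying a hepatitis C replication reporter with no stimulus; test concentration not given here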
# [3] = Pseudomonas biofilm growth suppression – PAO1 strain, BacTiter-Glo luminescence, LB-PBS, primary screen (AID 1144); settings: P. aeruginosa PAO1 biofilm, 12 h, higher = more signal
# [4] = basal CRE-LacZ reporter activity in PC12 – cell-based, unstimulated, primary screen (AID 1145); settings: no forskolin, luminescence, 4.5 h, higher = more signal, called active from +8 up or from −8 down
# [5] = forskolin-driven CRE-LacZ activity in PC12 – cell-based, CRE-LacZ reporter, forskolin-stimulated, primary screen (AID 1146); settings: luminescence, 4.5 h, higher = more signal, called active from +8 up or from −8 down;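 further: PC12 cells with 6xCRE LacZ reporter stimulated by forskolin 10 µM; beta-galactosidase reporter signal reflecting CREB driven transcription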
# [6] = target: Streptavidin (Streptomyces avidinii) (UniProt P22629); assay: compounds binding control protein streptavidin – biophysical, small-molecule microarray, 635/667 nm fluorescence, artefact control for SMM compound annotation, primary screen (AID 1147); settings: higher = more signal;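 further: signal reflects streptavidin binding to arrayed compounds as a control protein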
# [7] = probe aInhba binding on compound microarray – biochemical, small-molecule microarray, 635/667 nm fluorescence, primary screen (AID 1148); settings: higher = more signal;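 further: score merges 667nm spot fluorescence with signal-to-noise for antibody binding to printed compounds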
# Torsin-1A (Homo sapiens) [8] = target: Torsin-1A (Homo sapiens) (UniProt O14656); assay: TOR1A wild-type binding on microarray – cell lysate, small-molecule microarray, lysate, 635/667 nm, primary screen (AID 1149); settings: COS7 hTOR1A-WT lysate, 635 nm fluorescence, higher = more signal
# Torsin-1A (Homo sapiens) [9] = target: Torsin-1A (Homo sapiens) (UniProt O14656); assay: torsin A mutant lysate binding on microarrays – cell lysate, small-molecule microarray, COS7 lysate, 635/667 nm fluorescence, primary screen (AID 1150); settings: COS7 hTOR1A mutant lysate, 635 nm fluorescence, higher = more signal;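 further: score pools 667 nm emission and signal to noise measuring lysate protein binding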
# [10] = test system: Sonic hedgehog protein (Shh); assay: Sonic hedgehog microarray binding compounds – biochemical, small-molecule microarray, 635/667 nm fluorescence, primary screen (AID 1151); settings: 635 nm fluorescence, higher = more signal;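 further: Shh protein binding to compounds spotted on small-molecule microarray slides; score combines spot fluorescence intensity with signal-to-noise across triplicate slides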
# Streptavidin (Streptomyces avidinii), sequence (P22629 whole entry, looked up): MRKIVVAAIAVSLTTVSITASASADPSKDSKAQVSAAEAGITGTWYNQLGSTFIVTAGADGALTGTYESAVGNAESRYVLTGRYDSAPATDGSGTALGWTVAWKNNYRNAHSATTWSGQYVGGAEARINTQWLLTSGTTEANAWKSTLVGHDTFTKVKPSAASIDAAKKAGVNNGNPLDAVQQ
# Torsin-1A (Homo sapiens), sequence (O14656 whole entry, looked up): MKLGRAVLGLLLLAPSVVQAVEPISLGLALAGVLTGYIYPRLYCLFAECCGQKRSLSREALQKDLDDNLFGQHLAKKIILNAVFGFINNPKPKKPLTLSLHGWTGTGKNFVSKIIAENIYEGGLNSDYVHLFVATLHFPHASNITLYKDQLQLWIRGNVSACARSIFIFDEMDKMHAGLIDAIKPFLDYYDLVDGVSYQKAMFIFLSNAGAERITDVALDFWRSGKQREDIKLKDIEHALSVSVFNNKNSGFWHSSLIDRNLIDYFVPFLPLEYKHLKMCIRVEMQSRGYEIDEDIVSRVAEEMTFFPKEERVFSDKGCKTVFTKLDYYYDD
SMILES,composite z-score [1],z-score [2],z-score [3],z-score [4],z-score [5],composite z-score [6],composite z-score [7],composite z-score (Torsin-1A (Homo sapiens) [8]),composite z-score (Torsin-1A (Homo sapiens) [9]),composite z-score [10]
COc1ccc(C(O)C2C=CC3C(=O)N(C)C(=O)C3N2N(c2ccccc2)c2ccccc2)c2ccccc12 (stereo not given),0.151,0.497 (inactive),-0.347 (inactive),0.246 (inactive),1.1 (inactive),0.797,0.0342,0.415,0.526,1.11
O=C(O)[C@H](Cc1ccccc1)n1cc(-c2ccccc2)nn1,0.469,0.594 (inactive),0.192 (inactive),1.56 (inactive),0.219 (inactive),0.572,-0.0494,0.0641,0.804,0.172
O=C1NC(=O)C2C1C=CC(C(O)C=Cc1ccc([N+](=O)[O-])cc1)N2Nc1ccc(Cl)cc1Cl (stereo not given),0.28,0.099 (inactive),-0.402 (inactive),0.253 (inactive),0.342 (inactive),1.14,0.317,0.339,0.417,-0.08
COCCOC(=O)N1C(=O)[C@@]2(c3cc(C#CC4=CCCCC4)ccc31)[C@H](c1ccc(OCCO)cc1)N1[C@H](c3ccccc3)[C@H](c3ccccc3)OC(=O)[C@H]1[C@@H]2C(=O)N1CCc2cc(OC)c(OC)cc2C1,0.687,-0.496 (inactive),-0.536 (inactive),-0.258 (inactive),-0.513 (inactive),0.606,0.346,0.359,1.17,1.32
OB1C=CCC(CCc2ccccc2)O1 (stereo not given),-0.248,-2.16 (inactive),-1.35 (inactive),0.672 (inactive),-1.28 (inactive),-0.492,-0.385,-0.459,-0.643,0.192
CC#CC(=O)Oc1ccc(Br)cc1C=CC(=O)OCC,-0.0465,-2.98 (inactive),0.0278 (inactive),1.81 (inactive),32.2 (active),0.119,0.248,-0.0177,-0.329,0.247
O=C(CS)NCCCCCNC(=O)[C@H]1C[C@H]2C(=O)NCC(=O)N2[C@H]1c1cccc(OCCO)c1,-0.341,-0.466 (inactive),-0.218 (inactive),-1.48 (inactive),0.0277 (inactive),-1.05,-0.217,-0.181,-0.0418,0.27
NCCCCCCNC(=O)[C@H]1C[C@H]2C(=O)N[C@@H](Cc3ccccc3)C(=O)N2[C@H]1c1cccc(OCCO)c1,-0.0371,0.173 (inactive),-0.687 (inactive),-0.545 (inactive),-0.711 (inactive),1.09,-0.128,1.24,0.916,0.16
CC1CC/C=C\[C@H]2OC34C=CCN(c5ccc6ccccc6c5)C(=O)[C@H]3N(CCO)C(=O)[C@@H]4C2C(=O)O1 (stereo not given in full),0.451,-0.929 (inactive),0.282 (inactive),-0.35 (inactive),0.289 (inactive),-0.818,0.0301,-1.34,0.652,0.0032
CC(=O)NCCCC[C@@H]1NC(=O)[C@H]2C[C@@H](C(=O)O)[C@@H](c3ccc(O)cc3)N2C1=O,0.176,-0.798 (inactive),-0.0331 (inactive),5.71 (inactive),7.82 (inactive),0.481,0.0589,0.928,1.69,2.02
COC(=O)[C@@]1(Cc2ccccc2)[C@H]2c3cc(C(=O)N(C)C)n(CCc4c[nH]c5ccc(O)cc45)c3C[C@H]2CN1C(=O)c1ccccc1,0.0434,-1.51 (inactive),0.562 (inactive),0.0041 (inactive),0.1 (inactive),0.0497,0.0878,-0.343,0.604,0.647
CC(=CC1CCCCC1)[C@@H](NC(=O)c1cccnc1)c1ccc(-c2ccccc2)cc1,-0.444,-2.65 (inactive),0.477 (inactive),1.34 (inactive),1.24 (inactive),0.0816,-0.0986,-0.77,-0.278,-0.683
O=C(O)[C@H]1C[C@H]2C(=O)N3CCC[C@H]3C(=O)N2[C@H]1c1ccc(O)cc1,-0.32,-0.44 (inactive),-0.0598 (inactive),-0.122 (inactive),-0.233 (inactive),-1.29,-0.122,0.244,0.109,0.0164
COCCOC(=O)N1C(=O)[C@@]2(c3cc(C#CC4(O)CCCCCC4)ccc31)[C@H](C(=O)Nc1nc3ccccc3s1)[C@H]1C(=O)O[C@H](c3ccccc3)[C@H](c3ccccc3)N1[C@@H]2c1ccccc1OCCO,0.82,-2.5 (inactive),0.451 (inactive),0.212 (inactive),-0.192 (inactive),0.845,-0.0762,0.61,0.144,0.976
C=C(CCCC)/C(=C/C[C@H](OC(C)=O)c1ccccc1OCCO)c1cnc2ccccc2c1,0.382,-1.45 (inactive),0.489 (inactive),4.07 (inactive),0.55 (inactive),0.36,-0.157,0.0711,0.878,1.49
[N-]=[N+]=NCc1ccccc1C[C@@]1(C(=O)NCC(O)CO)N=C(c2ccc(OCCCO)cc2)O[C@@H]1c1ccccc1 (stereo not given in full),0.423,-4.03 (inactive),0.141 (inactive),1.8 (inactive),0.617 (inactive),-0.0302,0.0377,0.237,1.14,-0.982
COc1ccc(C#Cc2ccc3c(c2)[C@]2(C(=O)N3)[C@H](c3ccc(O)cc3)N3[C@H](c4ccccc4)[C@H](c4ccccc4)OC(=O)[C@H]3[C@@H]2C(=O)N2CCc3cc(OC)c(OC)cc3C2)cc1,0.636,-0.678 (inactive),-0.0604 (inactive),0.155 (inactive),0.102 (inactive),1.13,-0.0521,0.135,0.0243,1.78
COc1ccc([C@H]2C[C@H]3C(Br)=C[C@@]2(CO)C(=O)[C@]32CO2)cc1,0.0718,0.187 (inactive),-0.23 (inactive),0.309 (inactive),1.6 (inactive),-0.264,-0.0245,-0.361,-0.83,-0.134
Cc1ccc(S[C@]2(C(=O)NCC(C)C)CC(=O)N(Cc3cc(C(F)(F)F)cc(C(F)(F)F)c3)[C@@H]2c2ccc(CO)cc2)cc1,0.226,0.52 (inactive),-0.846 (inactive),-0.0781 (inactive),1.02 (inactive),-0.342,0.652,0.234,0.118,0.391
NC(=O)[C@@H]1[C@H]2C(=O)O[C@H](c3ccccc3)[C@H](c3ccccc3)N2[C@H](c2ccc(O)cc2)[C@@]12C(=O)Nc1ccc(C#CC3=CCCCC3)cc12,0.0867,-5.11 (inactive),0.403 (inactive),1.17 (inactive),0.117 (inactive),-0.102,0.468,0.558,0.281,2
O=C(NCc1ccccc1)[C@@H]1c2ccccc2C(=O)N(C2Cc3ccccc3C2)[C@H]1c1ccc(CO)cc1,0.303,-0.746 (inactive),0.317 (inactive),0.764 (inactive),0.134 (inactive),0.49,0.196,-0.0754,0.165,1.31
COCCOC(=O)N1C(=O)[C@@]2(c3ccccc31)[C@H](C(=O)N1CCc3cc(OC)c(OC)cc3C1)[C@H]1C(=O)O[C@H](c3ccccc3)[C@H](c3ccccc3)N1[C@@H]2c1ccc(O)cc1,0.622,-3.5 (inactive),-0.726 (inactive),-0.0515 (inactive),2.99 (inactive),1.39,-0.0889,1.06,1.31,1.96
O=C1O[C@@H](c2ccccc2)[C@@H](c2ccccc2)N2[C@@H](c3ccccc3OCCO)[C@]3(C(=O)Nc4ccccc43)[C@@H](C(=O)O)[C@H]12,0.205,-0.99 (inactive),-0.0695 (inactive),0.568 (inactive),2.62 (inactive),1.38,-0.103,0.332,1.14,0.0546
C=C(CCCC)/C(=C/C[C@H](OC(=O)c1ccncc1)c1ccc(OCCO)cc1)c1cc(C(=O)OC)ccc1OC,0.355,-4.81 (inactive),0.282 (inactive),5.11 (inactive),-0.366 (inactive),0.0399,0.0104,0.404,0.102,1.96
O=C1[C@@]23C=C(Br)[C@H](C[C@@H]2COC3)[C@]12CO2,-0.139,-0.38 (inactive),-0.00184 (inactive),1.04 (inactive),1.78 (inactive),-1.08,-0.204,-0.672,-0.666,-0.0003
CCOC(=O)C[C@H]1[C@H](OC(=O)c2ccc(C(=O)c3ccccc3)cc2)[C@@H](NC(=O)Cc2ccc(OC)cc2)c2cc(OCCCO)ccc2N1C(=O)c1ccc2ccccc2n1,0.112,0.0378 (inactive),-0.193 (inactive),0.745 (inactive),-0.668 (inactive),0.619,0.158,-0.202,0.561,0.671
C[N+](C)(C)CCCC[C@@H]1NC(=O)[C@@H]2C[C@H](C(=O)NCCCCCCNC(=O)CS)[C@H](c3ccc(O)cc3)N2C1=O,-0.387,-0.195 (inactive),-0.421 (inactive),0.0165 (inactive),1.45 (inactive),0.553,-0.0963,0.296,0.461,0.586
CC(C)NC(=O)[C@@]1(Cc2ccccc2I)c2ccccc2C(=O)N(Cc2ccccc2Cl)[C@H]1c1ccc(CO)cc1,0.361,-2.21 (inactive),0.5 (inactive),-0.464 (inactive),-0.0764 (inactive),0.746,-0.0557,0.214,0.891,1
O=C1C[C@@](C(=O)NCc2ccccc2)(c2ccc([N+](=O)[O-])cc2)[C@@H](c2ccc(CO)cc2)N1CC12CC3CC(CC(C3)C1)C2,0.38,-4.73 (inactive),0.657 (inactive),0.674 (inactive),-0.841 (inactive),-0.243,-0.189,0.352,0.368,1.99
